{
  "source": "PubChem BioAssay (NCATS)",
  "key": {"[1]": {"tested_on": "Zika virus NS2B-NS3 protease (unlinked complex)", "test": "Primary screen GU Rhodamine qHTS for Zika virus inhibitors: Unlinked NS2B-NS3 protease assay (AID 1347159); also: nearly all actives have a fitted effect of over 60% in size", "how_it_was_run": "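In dose–response format, inhibition of unlinked protease (25 nM) was measured with 1.5 microM bis-peptide Rhodamine110 substrate. Aprotinin served as the intraplate control.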"}, "[2]": {"tested_on": "Zika virus NS2B-NS3 protease (linked construct)", "test": "Primary screen NINDS Rhodamine qHTS for Zika virus inhibitors (AID 1347160); also: nearly all actives have a fitted effect of over 55% in size", "how_it_was_run": "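Each compound, titrated, sat 15 min with 25 nM linked protease before 1.5 microM Rhodamine110 substrate went in. Fluorescence gain over the next 15 min, in pH 8.0 Tris with Tween 20, gave Hill-fitted curves.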"}},
  "note": "Records with an inconclusive call do not appear. Where a call stands in place of a potency, no number is given. A number with no mark means an inactive call. Active and inactive are the calls of the source. Calls follow the shape of the dose curve; as a rule, active = well fitted inhibition curve with a large enough effect; inconclusive = small, poorly fitted or top-dose-only effect; inactive = no such curve, though single readings can be large or run the other way.",
  "data": [
    {"smiles": "Nc1nc2c(ncn2[C@@H]2O[C@H](CO)[C@@H](O)[C@H]2O)c(=O)[nH]1", "values": [
      {"measurement": "Potency", "setting": "[1]", "result": "inactive"},
      {"measurement": "Potency", "setting": "[2]", "result": "inactive"}
    ]},
    {"smiles": "CC(C)(O[C@@H]1O[C@H](CO)[C@@H](O)[C@H](O)[C@H]1O)C(OC(=O)/C=C\\c1ccc(O)cc1)C(=O)OCc1ccc(O[C@@H]2O[C@H](CO)[C@@H](O)[C@H](O)[C@H]2O)cc1", "note": "(stereo partly specified)", "values": [
      {"measurement": "Potency", "setting": "[1]", "result": "inactive"},
      {"measurement": "Potency", "setting": "[2]", "result": "inactive"}
    ]},
    {"smiles": "CNCc1ccc(-c2cc(-c3nc(-c4ccc(S(=O)(=O)C(C)C)cc4)cnc3N)on2)cc1", "values": [
      {"measurement": "Potency", "setting": "[1]", "result": "inactive"},
      {"measurement": "Potency", "setting": "[2]", "result": "inactive"}
    ]},
    {"smiles": "Cn1nnc(-c2ccc(-c3ccc(N4C[C@H](CO)OC4=O)cc3F)cn2)n1", "values": [
      {"measurement": "Potency", "setting": "[1]", "result": "inactive"},
      {"measurement": "Potency", "setting": "[2]", "result": "inactive"}
    ]},
    {"smiles": "CNC(=S)NS(=O)(=O)c1cc(CCNC(=O)c2cc(Cl)ccc2OC)ccc1OC", "values": [
      {"measurement": "Potency", "setting": "[1]", "result": "inactive"},
      {"measurement": "Potency", "setting": "[2]", "result": "inactive"}
    ]},
    {"smiles": "CNC(=O)c1cccc(-c2ccc3c(N4CCOC[C@@H]4C)nc(N4CCOC[C@@H]4C)nc3n2)c1", "values": [
      {"measurement": "Potency", "setting": "[1]", "result": "inactive"},
      {"measurement": "Potency", "setting": "[2]", "result": "inactive"}
    ]},
    {"smiles": "C=C1CC23CC1CCC2C12OC(=O)C(C)(CCC1O)C2C3C(=O)O", "note": "(stereo unspecified)", "values": [
      {"measurement": "Potency", "setting": "[1]", "result": "inactive"},
      {"measurement": "Potency", "setting": "[2]", "result": "inactive"}
    ]},
    {"smiles": "OC[C@@]1(O)CO[C@@H](OC[C@H]2O[C@@H](Oc3c[nH]c4ccccc34)[C@H](O)[C@@H](O)[C@@H]2O)[C@@H]1O", "values": [
      {"measurement": "Potency", "setting": "[1]", "result": "inactive"},
      {"measurement": "Potency", "setting": "[2]", "result": "inactive"}
    ]},
    {"smiles": "C[C@@H]1O[C@@H](O[C@H]2[C@H](OC(=O)[C@]34CCC(C)(C)C[C@H]3C3=CCC5[C@@]6(C)C[C@H](O)[C@H](O[C@@H]7O[C@H](CO)[C@@H](O)[C@H](O)[C@H]7O)[C@@](C)(CO)C6[C@H](O)C[C@@]5(C)[C@]3(C)CC4)OC[C@H](O)[C@@H]2O)[C@H](O)[C@H](O)[C@H]1O[C@@H]1OC[C@@H](O)[C@H](O[C@@H]2OC[C@](O)(CO)[C@H]2O)[C@H]1O", "note": "(stereo partly specified)", "values": [
      {"measurement": "activity change, negative = inhibition", "setting": "[1]", "result": "-1.32% [at 19.1 µM]"},
      {"measurement": "activity change, negative = inhibition", "setting": "[2]", "result": "21.5% [at 10.7 µM]"}
    ]},
    {"smiles": "C=CC(C)(C)c1[nH]c2ccccc2c1C[C@@H]1NC(=O)[C@H](Cc2c[nH]c3ccccc23)NC1=O", "values": [
      {"measurement": "Potency", "setting": "[1]", "result": "inactive"},
      {"measurement": "Potency", "setting": "[2]", "result": "inactive"}
    ]},
    {"smiles": "CO[C@H]1C[C@@H]2CC[C@@H](C)[C@@](O)(O2)C(=O)C(=O)N2CCCC[C@H]2C(=O)O[C@H]([C@H](C)C[C@H]2CC[C@@H](OP(C)(C)=O)[C@H](OC)C2)CC(=O)[C@H](C)/C=C(\\C)[C@@H](O)[C@@H](OC)C(=O)[C@H](C)C[C@H](C)/C=C/C=C/C=C/1C", "values": [
      {"measurement": "Potency", "setting": "[1]", "result": "inactive"},
      {"measurement": "Potency", "setting": "[2]", "result": "inactive"}
    ]},
    {"smiles": "CC1OC(OC2C(CO)OC(OCC3OC(OC(=O)C45CCC(C)(C)CC4C4=CCC6C7(C)CCC(OC8OC(CO)C(O)C(OC9OC(CO)C(O)C(O)C9O)C8O)C(C)(C)C7CCC6(C)C4(C)CC5)C(O)C(O)C3O)C(O)C2O)C(O)C(O)C1OC1OC(CO)C(O)C(O)C1O", "note": "(stereo unspecified)", "values": [
      {"measurement": "activity change, negative = inhibition", "setting": "[1]", "result": "10.6% [at 19.1 µM]"},
      {"measurement": "outcome", "setting": "[2]", "result": "inactive [at 10.7 µM]"}
    ]},
    {"smiles": "COc1ccc(-c2c(-c3cc(C(=O)O)ccn3)ncn2C)cc1", "values": [
      {"measurement": "Potency", "setting": "[1]", "result": "inactive"},
      {"measurement": "Potency", "setting": "[2]", "result": "inactive"}
    ]}
  ]
}
